Activity calls are given as the source filed them.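 The calls were made as follows, unless noted: active = NADPH fluorescence slope more negative than the mean of all samples by about 3 SD, 99.7% confidence; inactive = the rest.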
What was measured:
[1] = inhibitors of TNFa-induced NFkB p65 translocation, primary screen, imaging, HUVEC, MLSMR starter and 10KST1 sets (AID 438;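 active = inhibition above 20% together with a positive visual image hit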;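 also: compound added about 3h40 before a 20 min TNFalpha stimulation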;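 as to inhibition: signal is the nuclear over cytoplasmic p65 intensity ratio per well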); conditions: HUVEC TNFa-induced p65 nuclear translocation; cell count: measured here: nuclei count (cytotoxicity indicator), at 2.08 µM; inhibition: at 2 µM, stronger effect = higher value, 0% TNFa-plus-vehicle, 100% no-TNFa wells
[2] = reduction of polyQ htt aggregates in cells – imaging, exon1htt(103Q)mCFP cells, high-content imaging, primary screen (AID 483;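 active = visual image review flags a hit and inhibition of aggregation exceeds 20%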;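 also: compound exposure lasted 3 days before fixation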;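 as to nuclei count: percent of the per-plate median nuclei count of sample wells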); conditions: exon1htt(103Q)mCFP cell line, aggregate imaging, at 2 µM; inhibition of aggregation: stronger effect = higher value; nuclei count: measured here: cell count, toxicity
[3] = endothelial E-selectin expression blockers – imaging, HUVEC, immunofluorescence, MLSMR starter and 10KST1 sets, primary screen (AID 487;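 active = visually confirmed hit in the image check and inhibition above 20%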;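 as to inhibition: signal is fraction of cell area covered by stained E-selectin grains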;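 as to nuclei count: 100% = median nuclei count of all wells on the same plate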); conditions: HUVEC TNFalpha-induced E-selectin immunofluorescence imaging, at 2 µM; inhibition: stronger effect = higher value; nuclei count: measured here: cell number, toxicity
[4] = target: Voltage-gated potassium channel subunit beta-2 (Rattus norvegicus) (UniProt P62483); assay: inhibitors of rat Kvbeta2 reductase activity – biochemical, NADPH fluorescence, primary screen (AID 622;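 active = fluorescence slope higher than the sample average by over 3 SD, cut at about -0.22 in these data, passing the limit was not always enough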;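 also: slope of raw intensity against log time taken from 70 to 1610 s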); conditions: recombinant KvBeta, 4-cyanobenzaldehyde reduction, at 10 µM, stronger effect = higher value
Chain of Voltage-gated potassium channel subunit beta-2 (Rattus norvegicus) (P62483 whole entry, looked up): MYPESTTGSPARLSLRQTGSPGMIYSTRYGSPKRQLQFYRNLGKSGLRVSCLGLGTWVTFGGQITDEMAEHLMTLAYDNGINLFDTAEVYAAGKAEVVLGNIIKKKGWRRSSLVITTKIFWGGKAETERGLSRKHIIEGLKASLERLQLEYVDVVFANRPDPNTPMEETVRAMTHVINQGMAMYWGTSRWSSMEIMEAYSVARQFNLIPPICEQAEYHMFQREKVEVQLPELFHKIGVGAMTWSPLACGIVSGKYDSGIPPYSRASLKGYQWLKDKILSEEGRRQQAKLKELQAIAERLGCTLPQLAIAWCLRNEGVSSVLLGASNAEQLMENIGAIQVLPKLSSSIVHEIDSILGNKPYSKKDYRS

[5] = target: Voltage-gated potassium channel subunit beta-2 (Rattus norvegicus) (UniProt P62483); assay: enhancers of rat Kvbeta2 NADPH turnover – biochemical, NADPH fluorescence, primary screen (AID 623); conditions: Recombinant KvBeta, NADPH fluorescence decrease slope, 10 min; at 10 µM; stronger effect = lower value;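 also: fluorescence intensity change per second fitted from 20 to 320 s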
[6] = target: Alpha-2C adrenergic receptor (Homo sapiens) (UniProt P18825); assay: compounds altering alpha2C-coupled GIRK flux – cell-based, HEK293 alpha2C/GIRK1/2, thallium flux, primary screen (AID 624;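 active = fluorescence slope after compound addition differing from the mean of all screened samples at 99.7% confidence, in either direction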;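 also: slope of fluorescence ratio to pre-addition baseline per second over 15 to 24 s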); conditions: thallium flux BTC fluorescence, at 10 µM, actives lie on both sides
Chain of Alpha-2C adrenergic receptor (Homo sapiens) (P18825 whole entry, looked up): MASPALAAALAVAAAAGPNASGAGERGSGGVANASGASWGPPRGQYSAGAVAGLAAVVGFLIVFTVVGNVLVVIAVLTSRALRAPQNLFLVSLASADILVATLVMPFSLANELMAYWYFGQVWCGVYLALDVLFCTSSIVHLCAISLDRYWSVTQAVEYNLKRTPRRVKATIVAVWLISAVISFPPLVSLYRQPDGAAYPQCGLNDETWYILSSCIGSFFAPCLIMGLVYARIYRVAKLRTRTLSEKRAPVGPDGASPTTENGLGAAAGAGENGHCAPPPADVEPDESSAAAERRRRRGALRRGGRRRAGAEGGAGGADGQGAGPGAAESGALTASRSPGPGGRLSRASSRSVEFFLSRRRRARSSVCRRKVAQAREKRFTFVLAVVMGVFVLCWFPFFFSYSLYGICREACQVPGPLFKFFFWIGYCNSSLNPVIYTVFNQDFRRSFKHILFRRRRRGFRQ

[7] = blockers of RIG-like receptor reporter activation – cell-based, Sendai virus stimulus, luciferase, 10K MLSCN set, TLR/RLR signaling modifier project, primary screen (AID 602276;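 active = inhibition at or above 50% at 10 µM; inactive = inhibition below 50%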;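 also: firefly luciferase from ISG56 promoter only with Renilla not read in this screen; 0% = Sendai virus plus DMSO and 100% = medium plus DMSO without virus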); conditions: HEK293 RL24 IRF3 luciferase reporter, at 10 µM, stronger effect = higher value
[8] = TLR3 IRF3 reporter activation blockers – cell-based, poly I:C stimulus, luciferase, 10K MLSCN set, primary screen (AID 602277;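 active = inhibition of the reporter signal at or above 50%; inactive = inhibition below 50%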); conditions: HEK293-TLR3 RL24 IRF3 luciferase reporter, at 10 µM, stronger effect = higher value

SMILES	cell count [1]	inhibition [1]	inhibition of aggregation [2]	nuclei count [2]	inhibition [3]	nuclei count [3]	fluorescence slope [4]	NADPH fluorescence slope [5]	slope [6]	inhibition [7]	inhibition [8]
COc1ccc(C(=O)c2ccccc2)c(O)c1	585	-2.6% (inactive)	6.6% (inactive)	94.1%	1.3% (inactive)	97.5%	-0.443 (inactive)	2.6e-05 (inactive)	0.00543 (inactive)	-1.71% (inactive)	-8.45% (inactive)
CC(C)CCNC(=O)C(C)N(Cc1ccc(F)cc1)C(=O)c1ccc(CN2CCCCC2)o1 (centres undefined)	327	-11.2% (inactive)	28.1% (active)	75.3%	2.1% (inactive)	106%	-0.284 (inactive)	-6e-05 (inactive)	0.00436 (inactive)	7.35% (inactive)	14% (inactive)
Cc1cc(C)n(-c2ccc(C(=O)Nc3ccc4c(c3)OCCO4)cc2)n1	529	-16.3% (inactive)	-2.4% (inactive)	103%	11.9% (inactive)	110%	-0.254 (inactive)	-2.3e-05 (inactive)	0.00537 (inactive)	-19.7% (inactive)	-108% (inactive)
COc1ccc2nc(NC(=O)c3ccoc3C)sc2c1	362	1.4% (inactive)	-11.6% (inactive)	106%	-75.7% (inactive)	118%	-0.38 (inactive)	-2.2e-05 (inactive)	0.00322 (inactive)	-30.4% (inactive)	-105% (inactive)
CCCC(=O)N1CC(=O)Nc2ccc(C)cc2C1c1ccc(F)cc1 (centres undefined)	698	-9.1% (inactive)	7.9% (inactive)	103%	-21.3% (inactive)	111%	-0.513 (inactive)	-3e-05 (inactive)	0.00518 (inactive)	3.95% (inactive)	24.9% (inactive)
CC(Sc1nc(-c2ccccc2)cc(C(F)(F)F)n1)C(=O)N1CCCC1 (centres undefined)	698	-1.1% (inactive)	-38.4% (inactive)	118%	-83% (inactive)	133%	-0.506 (inactive)	3.3e-05 (inactive)	0.00611 (inactive)	5.88% (inactive)	16.9% (inactive)
COc1ccc(C/C(N)=N/n2cnnc2)cc1Cl	356	-3.8% (inactive)	-13.5% (inactive)	99.1%	-14.7% (inactive)	107%	-0.447 (inactive)	-3.3e-05 (inactive)	0.00222 (inactive)	6.09% (inactive)	35.6% (inactive)
CCOC(=O)C1=C(C)NC2=C(C(=O)CC(C)(C)C2)C1c1ccc(N(C)C)cc1 (centres undefined)	368	-7.9% (inactive)	26.1% (inactive)	104%	-27.4% (inactive)	116%	-0.491 (inactive)	-8.1e-05 (inactive)	0.00676 (inactive)	-2.32% (inactive)	2.28% (inactive)
COCCN(CCOC)Cc1c(C)[nH]c2ccccc2c1=O	398	6.8% (inactive)	12.7% (inactive)	93.3%	1.8% (inactive)	104%	-0.351 (inactive)	-1.7e-05 (inactive)	0.00544 (inactive)	3.05% (inactive)	24.8% (inactive)
COC(=O)C(C)Sc1nc2c(c(=O)n1-c1ccccc1)SCC2 (centres undefined)	330	-1.4% (inactive)	-6.6% (inactive)	113%	-51.5% (inactive)	150%	-0.523 (inactive)	-7.6e-05 (inactive)	0.00467 (inactive)	7.35% (inactive)	13.2% (inactive)
CCOC(=O)c1cn(CC)c2cc(N3CCOCC3)c(F)cc2c1=O	249	-5.5% (inactive)	4.6% (inactive)	72.9%	-45.9% (inactive)	114%	-0.592 (inactive)	-1e-05 (inactive)	0.00553 (inactive)	3.57% (inactive)	10.9% (inactive)
CC(C)CNC(=O)c1ccccc1NC(=O)c1ccc(CN2CCOCC2)cc1	729	5.7% (inactive)	4% (inactive)	93.4%	-11% (inactive)	111%	-0.473 (inactive)	-5.1e-05 (inactive)	0.00594 (inactive)	1.28% (inactive)	14.5% (inactive)
CN1CCN(C(=O)C2CCN(S(=O)(=O)c3ccc4c(c3)oc(=O)n4C)CC2)CC1	554	-4.7% (inactive)	8.3% (inactive)	100%	-22% (inactive)	116%	-0.59 (inactive)	-2.4e-05 (inactive)	0.00694 (inactive)	8.49% (inactive)	23.9% (inactive)
CCCC1(C(=O)OC)NC(c2cc(OC)c(OC)c(OC)c2)C2C(=O)N(CC)C(=O)C21 (centres undefined)	582	5.5% (inactive)	8.1% (inactive)	111%	-37.6% (inactive)	110%	-0.48 (inactive)	3.3e-05 (inactive)	0.0052 (inactive)	-10.2% (inactive)	2.76% (inactive)
CCCCOc1ccc(CSc2n[nH]c(C)n2)cc1	243	0.2% (inactive)	-0.4% (inactive)	86.8%	5.3% (inactive)	96.6%	-0.435 (inactive)	2.4e-05 (inactive)	0.00825 (inactive)	-55.7% (inactive)	-90.2% (inactive)
CCCNc1nc(N2CCOCC2)nc(N2CCOCC2)n1	193	-17.4% (inactive)	23.8% (inactive)	92.2%	3.6% (inactive)	91.7%	-0.498 (inactive)	-2.3e-05 (inactive)	0.00617 (inactive)	-9.95% (inactive)	18.9% (inactive)
Cc1cccc(-n2ncc3c(N4CCC5(CC4)OCCO5)ncnc32)c1	617	1.3% (inactive)	-14.8% (inactive)	97.6%	-15.1% (inactive)	107%	-0.549 (inactive)	-6.5e-05 (inactive)	0.00695 (inactive)	-34.4% (inactive)	-101% (inactive)
COc1cccc(NC(=O)N2CCN(c3cccc(C)c3C)CC2)c1	647	-5.2% (inactive)	-12.7% (inactive)	75.8%	-139% (inactive)	93.3%	-0.455 (inactive)	-4.9e-05 (inactive)	0.00389 (inactive)	-24.5% (inactive)	-55.2% (inactive)
CC(=O)N1CCN(C(C)=O)C1c1ccccc1	464	6% (inactive)	-9.6% (inactive)	106%	-231% (inactive)	133%	-0.376 (inactive)	5.2e-06 (inactive)	0.00709 (inactive)	-22% (inactive)	-25.1% (inactive)

From PubChem BioAssay
